Bioassay records as filed in PubChem BioAssay.
KB-V1 MDR tox = KB-V1 MDR subline cytotoxicity; KB-V1 MDR cells viability, CellTiter-Glo, 72 h; Potency, µM (doses to about 46.1 µM), hits mostly cytotoxic; actives 3.4% (n = 400,000); further: on the % scale 0 is the no-effect control and ±100 the full control effect; nearly all actives have a fitted effect of over 60% in size
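Compound-treated KB-V1 multidrug-resistant cells, 72 h, 37 degrees C; viability by CellTiter-Glo. Fitted qHTS curves give the values.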
ELG1 DNA repair = blocks ELG1-dependent DNA repair in HEK293T cells; HEK293T ELG1-luciferase reporter, luminescence, 16 h; DNA damage induced by 5-fluorouridine; Potency, µM (doses to about 46.1 µM), without a hit: at the top dose activity change, negative = inhibition, actives largely listed as inhibitors; actives 2.3% (n = 330,000); further: on the % scale 0 is the no-effect control and ±100 the full control effect; nearly all actives have a fitted effect of over 55% in size
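Luminescence from the luciferase reporter, measured 30 min after ONE-Glo reagent at room temperature, was the read-out. Beforehand, 2,000 cells per well were exposed for 16 hr at 37 °C to 5-fluorouridine together with compound or vehicle.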
KB-3-1 cytotox = kills parental KB-3-1 adenocarcinoma cells | KB-3-1 viability, CellTiter-Glo ATP luminescence, 72 h | Potency, µM (series often up to 46.1 µM), most hits filed as cytotoxic | actives 1.4% (n = 400,000) | AID 1347075; further: on the % scale 0 is the no-effect control and ±100 the full control effect; nearly all actives have a fitted effect of over 60% in size
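72 h, 37 °C compound treatment of KB-3-1 parental cells; CellTiter-Glo added, 10 min, luminescence read. Data corrected against DMSO-only plates and normalized before curve fitting.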
SW480 rereplic = DNA re-replication induction in SW480 cells; actives 1.8% (n = 340,000); Potency, µM (series often up to 46.1 µM), for inactives: at the highest dose re-replication activation, most hits filed as activators; SW480 DNA re-replication, Hoechst DNA content imaging, 48 h; further: % of control where 0% means no effect; nearly all actives have a fitted effect of over 55% in size
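DNA re-replication was detected as more nuclei of elevated Hoechst intensity after 48 hr exposure to compound (23 nL pinned per well of 250 cells).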
MCF10A rerep = induces DNA re-replication in MCF 10a normal breast cells; MCF 10A DNA re-replication, Hoechst nuclear intensity, 48 h; Potency, µM (top dose mostly 46.1 µM), for the others: at the top dose activity, positive = re-replication, actives largely listed as activators; actives 2.9% (n = 350,000); AID 624296; further: % of control where 0% means no effect; nearly all actives have a fitted effect of over 50% in size
ELG1 FLuc counter = luciferase inhibition in cell-free luciferin readout for ELG1 hits; Potency, µM (series often up to 46.1 µM), for the others: at the highest dose activity change, negative = inhibition, usual class: inhibitors; shares compounds with ELG1 DNA repair; AID 624247; cell-free firefly luciferase luminescence counter-screen, ViewLux; actives 3% (n = 350); further: on the % scale 0 is the no-effect control and ±100 the full control effect
ELG1-Luc inh = inhibits ELG1-dependent DNA repair in HEK293T cells, confirmed | actives 68% (n = 670) | Potency, µM (highest dose often 46.1 µM), without a hit: at the highest dose activity change, negative = inhibition, actives largely listed as inhibitors | shares compounds with ELG1 DNA repair | HEK293T ELG1-luciferase levels, luminescence; cells co-treated with 5-fluorouridine; further: on the % scale 0 is the no-effect control and ±100 the full control effect; nearly all actives have a fitted effect of over 55% in size
Target sequence (Q96QE3 whole entry, looked up): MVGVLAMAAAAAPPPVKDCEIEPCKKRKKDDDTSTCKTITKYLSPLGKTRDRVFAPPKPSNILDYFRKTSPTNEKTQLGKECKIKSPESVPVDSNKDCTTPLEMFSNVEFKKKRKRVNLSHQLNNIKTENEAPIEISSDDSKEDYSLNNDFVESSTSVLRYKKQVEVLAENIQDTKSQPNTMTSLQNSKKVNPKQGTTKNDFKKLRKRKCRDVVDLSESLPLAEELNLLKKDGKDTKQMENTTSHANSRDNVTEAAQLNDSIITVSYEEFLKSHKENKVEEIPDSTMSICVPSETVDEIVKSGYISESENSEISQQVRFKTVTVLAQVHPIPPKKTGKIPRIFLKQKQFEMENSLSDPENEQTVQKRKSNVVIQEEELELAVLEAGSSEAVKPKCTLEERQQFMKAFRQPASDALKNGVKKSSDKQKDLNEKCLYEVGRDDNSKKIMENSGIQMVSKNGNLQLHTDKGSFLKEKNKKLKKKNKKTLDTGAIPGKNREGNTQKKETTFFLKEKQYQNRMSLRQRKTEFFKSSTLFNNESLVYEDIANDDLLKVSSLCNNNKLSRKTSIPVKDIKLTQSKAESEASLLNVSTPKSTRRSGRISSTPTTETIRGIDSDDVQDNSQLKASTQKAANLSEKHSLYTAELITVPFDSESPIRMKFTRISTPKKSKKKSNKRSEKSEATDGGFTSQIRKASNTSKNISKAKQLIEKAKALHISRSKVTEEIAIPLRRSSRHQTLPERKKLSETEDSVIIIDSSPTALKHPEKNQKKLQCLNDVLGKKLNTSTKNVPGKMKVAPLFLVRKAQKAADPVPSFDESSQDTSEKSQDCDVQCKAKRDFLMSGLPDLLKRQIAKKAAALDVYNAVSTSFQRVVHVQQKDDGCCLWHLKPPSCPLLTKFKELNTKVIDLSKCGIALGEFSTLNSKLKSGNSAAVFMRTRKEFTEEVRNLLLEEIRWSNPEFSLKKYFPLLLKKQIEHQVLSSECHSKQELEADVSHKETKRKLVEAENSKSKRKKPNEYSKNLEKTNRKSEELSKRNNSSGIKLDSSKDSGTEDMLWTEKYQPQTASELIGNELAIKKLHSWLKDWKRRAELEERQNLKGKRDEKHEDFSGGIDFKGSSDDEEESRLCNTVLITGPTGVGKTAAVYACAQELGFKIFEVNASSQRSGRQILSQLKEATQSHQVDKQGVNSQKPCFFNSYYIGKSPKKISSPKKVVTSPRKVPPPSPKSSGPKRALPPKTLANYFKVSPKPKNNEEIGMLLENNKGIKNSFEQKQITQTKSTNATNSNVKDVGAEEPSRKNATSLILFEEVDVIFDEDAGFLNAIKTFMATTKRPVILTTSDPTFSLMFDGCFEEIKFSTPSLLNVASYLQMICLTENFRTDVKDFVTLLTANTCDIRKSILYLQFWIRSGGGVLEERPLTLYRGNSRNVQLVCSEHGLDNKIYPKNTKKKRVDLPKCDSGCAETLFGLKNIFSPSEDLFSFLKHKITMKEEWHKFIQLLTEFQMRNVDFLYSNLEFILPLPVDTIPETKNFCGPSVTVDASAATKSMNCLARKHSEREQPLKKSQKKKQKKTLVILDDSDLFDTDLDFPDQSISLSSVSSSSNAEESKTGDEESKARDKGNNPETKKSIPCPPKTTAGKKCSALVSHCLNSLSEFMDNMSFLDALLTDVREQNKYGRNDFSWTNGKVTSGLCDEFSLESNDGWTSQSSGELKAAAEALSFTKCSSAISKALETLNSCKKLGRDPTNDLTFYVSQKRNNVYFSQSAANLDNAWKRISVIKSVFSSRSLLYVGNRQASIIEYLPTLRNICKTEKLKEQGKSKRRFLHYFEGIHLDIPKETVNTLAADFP
ELG1 MMS Luc = confirmation of human ELG1 repair inhibitors, MMS stimulated | actives 53% (n = 670) | shares compounds with ELG1 DNA repair | HEK293T luciferase-tagged ELG1 level, MMS stimulated | Potency, µM (top dose mostly 46.1 µM), for inactives: at the highest dose activity change, negative = inhibition, most hits filed as inhibitors; further: on the % scale 0 is the no-effect control and ±100 the full control effect; nearly all actives have a fitted effect of over 60% in size
ELG1 5-FU = confirmation of ELG1 repair inhibitors: viability with 5FU | shares compounds with ELG1 DNA repair | cell viability with 5-FU, ELG1-dependent repair | Potency, µM (series often up to 46.1 µM), without a hit: top-dose activity change, negative = viability loss, usual class: cytotoxic | 670 tested, under 10 active | AID 624250;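 further: ELG1-luc HEK293T cells cotreated with 5-fluorouridine at 10 µM final; viability measured 16 h after compound addition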
ELG1 MMS cell = confirmation of ELG1 repair inhibitors: viability with MMS; shares compounds with ELG1 DNA repair; Cell viability with MMS, ELG1-dependent DNA repair; Potency, µM (titrated, usually from 46.1 µM), without a hit: at the highest dose activity change, negative = viability loss, hits mostly cytotoxic; actives 33% (n = 670); AID 624251;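 further: ELG1-luc HEK293T cells co-treated with 10 µM MMS; viability read 16 h after compound addition; on the % scale 0 is the no-effect control and ±100 the full control effect; nearly all actives have a fitted effect of over 60% in size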
ELG1 unstim viab = unstimulated viability counter-screen for ELG1 repair hits. AID 624252. actives 8% (n = 900). shares compounds with ELG1 DNA repair. cell viability counter-screen, unstimulated, luminescence. Potency, µM (series often up to 45.9 µM), without a hit: at the highest dose activity change, negative = loss of viability, usual class: cytotoxic;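 further: compound exposure lasted 16 hours before reading; on the % scale 0 is the no-effect control and ±100 the full control effect; nearly all actives have a fitted effect of over 55% in size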
FLuc biochem = counter-screen for ELG1 repair inhibitors: firefly luciferase inhibition | shares compounds with ELG1 DNA repair | purified firefly luciferase, luminescence counter-screen | Potency, µM (series often up to 57.5 µM), for inactives: at the highest dose activity, negative = inhibition, hits mostly inhibitors | actives 10% (n = 350); further: on the % scale 0 is the no-effect control and ±100 the full control effect
* marks the source's active call; other numbers are inactive results; i = inactive; ? = inconclusive; . = not tested or not shown. Rows were chosen to be rich in hits. Some 8.2% of all compounds tested hit in one or more screens of this group. The call rests on the fitted dose curve; in most records, active means well fitted curve in the direction sought with a large enough effect; inconclusive means small, poorly fitted or top-dose-only effect, or another doubt; inactive means no such curve, though single readings can be large; an effect the other way counts as inactive or inconclusive. Potency means the concentration at half of the fitted maximal effect.

SMILES | KB-V1 MDR tox | ELG1 DNA repair | KB-3-1 cytotox | SW480 rereplic | MCF10A rerep | ELG1-Luc inh | ELG1 MMS Luc | ELG1 5-FU | ELG1 MMS cell | ELG1 unstim viab | others
COc1ccc2ncn(-c3ccccc3)c2c1 | ? | 2.31µM* | i | 13.8% | 1.4% | ? | ? | 9.2% | ? | 7.4%
Cc1ncoc1C(=O)NC1CCCc2c1cnn2-c1ccc(C(C)(C)C)cc1 (centres undefined) | i | 1.3µM* | 18.4µM* | 13.4% | 3.5% | ? | 0.791µM* | -6.4% | 0.791µM* | 8.88µM*
CC(=O)Nc1ccc(SCC(=O)c2cc(C)n(Cc3cccs3)c2C)cc1 | ? | ? | i | 1.2% | ? | . | . | . | . | ? | ELG1 FLuc counter=?;FLuc biochem=13µM*
O=C(N/N=C/c1ccco1)c1ccncc1 | i | 17.6% | i | -13.8% | -3.7% | . | . | . | . | .
COc1ccc(Cc2[nH]n3c(=O)cc(C)nc3c2-c2ccccc2)cc1 | i | ? | ? | ? | ? | . | . | . | . | .
CCOc1ccc(OCC(=O)OCC(=O)NNC(=O)c2ccc([N+](=O)[O-])cc2)cc1 | i | 13.5% | i | -518.0% | 2.2% | . | . | . | . | .
Cc1ccc(S(=O)(=O)Nc2cc3c4c(c2)CCN4C(=O)CC3)cc1 | ? | ? | i | 3.2% | ? | . | . | . | . | -0.4% | ELG1 FLuc counter=34.1%;FLuc biochem=1.5%
Cc1ccc(C2=NN(C(=O)CCl)C(c3ccco3)C2)o1 (centres undefined) | ? | 2.31µM* | ? | ? | 20.6µM* | 22.3µM* | 3.97µM* | ? | 7.05µM* | ?
CCOC(=O)c1c(NC(=O)C[n+]2ccc(N(C)C)cc2)sc(C)c1C | i | 4.11µM* | ? | -24.6% | 4.2% | 0.0% | 19.1% | -3.4% | -7.9% | ?
CCOc1ccc(Oc2ccc(NS(=O)(=O)c3ccc(CCC(=O)O)cc3)cc2)cc1 | i | . | i | . | . | . | . | . | . | .
O=C(Nc1ccc(S(=O)(=O)N2CCOCC2)cc1)c1ccc([N+](=O)[O-])s1 | ? | 2.59µM* | 5.17µM* | i | 13µM* | 1.99µM* | 3.53µM* | ? | 4.45µM* | ?
Cc1cc(C)c(S(=O)(=O)NCCc2cc3c(C)ccc(C)c3[nH]c2=O)c(C)c1 | i | . | i | . | . | . | . | . | . | .
N#CC1=C(N)Oc2cc3c(cc2C1c1ccc(Cl)cc1)OCO3 (centres undefined) | i | ? | i | 6.2% | 52.7% | . | . | . | . | .
